Rows were chosen to be rich in hits. Some 2.9% of all compounds tested hit in one or more screens of this group.
ADAM17 inh: inhibitors of human ADAM17; recombinant ADAM17, EDANS/DABCYL FRET peptide cleavage; inhibition, % at 6.95 µM; 370,000 compounds, 0.83% hits; AID 720648;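 active = inhibition above the mean of compounds lying between control limits plus 3 SD, set per campaign, cut at about 8.5% in these data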;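 note: 0% = DMSO-only wells as the low control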
proKLK7 act: proKLK7 (human) activation, primary screen; P49862; purified proKLK7, EDANS-DABCYL substrate fluorescence; 100% is mature enzyme control, 0% vehicle; activation, % at 7 µM; 370,000 compounds, 0.9% hits;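 active = activation above the mean of all tested compounds plus 3 SD, computed per campaign excluding outliers beyond control limits, cut at about 13% in these data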
ADAM10 inh: ADAM10 inhibition, QFRET primary screen; O14672; recombinant ADAM10, EDANS/DABCYL FRET peptide cleavage, 3 h; inhibition, % at 7 µM; 370,000 compounds, 0.62% hits;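 active = inhibition above a per-campaign cutoff equal to the mean of compounds falling between control-based bounds plus 3 SD, cut at about 20% in these data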;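 note: 0% = DMSO wells while the 100% control is not disclosed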
Target sequence (O14672 214-748 limits assumed): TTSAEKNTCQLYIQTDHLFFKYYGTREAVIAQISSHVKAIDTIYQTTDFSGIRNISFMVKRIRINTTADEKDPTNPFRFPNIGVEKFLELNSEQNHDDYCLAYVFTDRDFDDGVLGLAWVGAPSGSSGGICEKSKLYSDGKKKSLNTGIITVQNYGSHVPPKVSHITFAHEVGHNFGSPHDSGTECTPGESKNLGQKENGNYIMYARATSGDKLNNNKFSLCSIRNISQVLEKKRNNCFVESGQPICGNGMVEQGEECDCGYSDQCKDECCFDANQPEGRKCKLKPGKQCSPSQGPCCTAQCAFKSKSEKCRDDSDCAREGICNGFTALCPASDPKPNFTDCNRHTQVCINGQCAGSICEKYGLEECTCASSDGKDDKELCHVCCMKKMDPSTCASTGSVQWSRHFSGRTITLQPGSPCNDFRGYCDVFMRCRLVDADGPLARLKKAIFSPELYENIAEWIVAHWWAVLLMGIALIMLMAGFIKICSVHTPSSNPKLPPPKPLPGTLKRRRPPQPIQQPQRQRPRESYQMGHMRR
PLCb3 inh: PLC-beta3 (human) inhibition, primary screen | Purified PLC-beta3, fluorogenic substrate, fluorescence | inhibition, % at 12.2 µM | Q01970 | 370,000 compounds, 0.18% hits; in the data active = inhibition above about 11%;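 note: 0% = median of compound wells on plate and 100% = full blocker control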
PLC-gamma1 inh: blocks human PLC-gamma1 enzyme activity; purified PLC-gamma1, fluorogenic substrate, fluorescence; P19174; 370,000 compounds, 0.84% hits; inhibition, % at 12.2 µM; AID 720700; in the data active = inhibition above about 9.5%
proKLK7 act conf: proKLK7 activation, confirmation; activation, % at 7 µM; 3,200 compounds, 68% hits; purified proKLK7, EDANS-DABCYL substrate fluorescence; scaled: vehicle 0, mature enzyme 100; shares compounds with proKLK7 act;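 active = activation, as change over the incubation, above the mean of all tested compounds plus 3 SD, cut at about 13% in these data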
EDANS interfere: optically interferes with EDANS-DABCYL signal, flagging KLK7 hits; EDANS-DABCYL substrate fluorescence interference, no enzyme, 4 h; solvent 0%, active enzyme control 100%; 3,200 compounds, 80% hits; activation, % at 7 µM; shares compounds with proKLK7 act; AID 686952;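 active = activation above the all-compound mean plus 3 SD, ignoring values outside control-based bounds, cut at about 4.8% in these data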;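 note: value is the 4 h activation minus the activation read at time zero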
EDANS interf: counter-screen for kallikrein-7 activators: EDANS-DABCYL interference, dose response; shares compounds with proKLK7 act; EDANS-DABCYL peptide fluorescence interference, no enzyme; EC50, µM; 250 compounds, 20% hits; AID 720493;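 active = compounds that raise the fluorescence signal in this interference counterscreen, with EC50 at or below 10 µM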;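 note: intact quenched peptide substrate alone read at 355 nm excitation and 520 nm emission; signal is fluorescence gain from T0 to T4 after four hours at room temperature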
Active calls of the source: *.

`C=CCNc1nc(NCc2ccccc2)c(C#N)c2c1CN(C)CC2` gave ADAM17 inh inactive, proKLK7 act 14*, ADAM10 inh inactive, PLCb3 inh inactive, PLC-gamma1 inh inactive, proKLK7 act conf 20*, EDANS interfere 15* and EDANS interf inactive.
For O=c1c2cc(N3CCOCC3)ccc2[nH]c(=S)n1CCCN1CCCCC1 the results were ADAM17 inh -37, proKLK7 act 121*, ADAM10 inh -129, PLCb3 inh inactive, PLC-gamma1 inh inactive, proKLK7 act conf 29*, EDANS interfere 24* and EDANS interf >69.
Screening Cc1nc(N2CCN(c3ccccn3)CC2)c2c(C)c(C(=O)Nc3ccccc3F)sc2n1 returned ADAM17 inh -5, proKLK7 act 0, ADAM10 inh -9, PLCb3 inh -9 and PLC-gamma1 inh 0.
`COc1ccc(-c2cc(N)n(S(=O)(=O)c3ccc(C)cc3)n2)c(OC)c1` gave ADAM17 inh 1, proKLK7 act 0, ADAM10 inh 1, PLCb3 inh 3 and PLC-gamma1 inh 5.
Screening C=CCn1c(N)c(C(=O)Nc2ccccc2)c2nc3ccccc3nc21 returned ADAM17 inh -21, proKLK7 act -5, ADAM10 inh -73, PLCb3 inh -145 and PLC-gamma1 inh -124.
`O=c1oc2c(CN3CCOCC3)c(O)c(Cl)cc2c2c1CCCC2` gave ADAM17 inh inactive, proKLK7 act 53*, ADAM10 inh inactive, PLCb3 inh inactive, PLC-gamma1 inh inactive, proKLK7 act conf 66* and EDANS interfere 67*.
N#Cc1ccsc1NC(=O)CN1CCN(c2ccccc2)CC1 was read as ADAM17 inh 1, proKLK7 act -1, ADAM10 inh -5, PLCb3 inh 2 and PLC-gamma1 inh -2.
For O=C(COC(=O)c1ccccc1NCCO)NCC1CCCCC1 the results were ADAM17 inh -440, proKLK7 act 21*, ADAM10 inh inactive, PLCb3 inh inactive, PLC-gamma1 inh -405, proKLK7 act conf 5 and EDANS interfere 5.2*.
`CC(=O)c1cccc(NC(=O)CSc2n[nH]c(=O)n2C2CC2)c1` gave ADAM17 inh -1, proKLK7 act 52*, ADAM10 inh -1, PLCb3 inh -1, PLC-gamma1 inh 1, proKLK7 act conf -1 and EDANS interfere 1.
Screening C=CCSc1nc(N)c(NC(=O)c2ccco2)c(=O)[nH]1 returned ADAM17 inh 2, proKLK7 act 0, ADAM10 inh -11, PLCb3 inh 2 and PLC-gamma1 inh 2.
`CC(C)NC[C@@H](O)c1ccc(O)c(O)c1` gave ADAM17 inh -7, proKLK7 act 33*, ADAM10 inh -17, PLCb3 inh -9, PLC-gamma1 inh -11, proKLK7 act conf 51* and EDANS interfere 49*.
`Cc1cc(C)cc(Oc2coc3cc(OC(=O)c4cccs4)ccc3c2=O)c1` gave ADAM17 inh -19, proKLK7 act 14*, ADAM10 inh -45, PLCb3 inh -170, PLC-gamma1 inh -152, proKLK7 act conf 24*, EDANS interfere 17* and EDANS interf >69.
Screening Cc1ccc2cc(CCNC(=O)C3CCCCC3)c(=O)[nH]c2c1C returned ADAM17 inh 2, proKLK7 act 0, ADAM10 inh -10, PLCb3 inh 0 and PLC-gamma1 inh 1.
Screening O=C(O)COc1ccc2c(-c3ccccc3)cc(=O)oc2c1 returned ADAM17 inh 0, proKLK7 act 0, ADAM10 inh -9, PLCb3 inh -17 and PLC-gamma1 inh -12.
For COC(=O)CC(NC(=O)Nc1ccccc1F)c1ccc2c(c1)OCO2 (stereo not given) the results were ADAM17 inh -3, proKLK7 act 0, ADAM10 inh 0, PLCb3 inh -5 and PLC-gamma1 inh 0.

Bioassay records: PubChem BioAssay, The Scripps Research Institute Molecular Screening Center
